Assay results from PubChem BioAssay AID1159580 (chemical genetic matrix, 2015).
The whole screen tested about 5,500 compounds, of which about 2,000 (36%) were called active. Not shown: some 18% with an inconclusive outcome. Cut-off read from the data, not from the text of the source: active = normalized growth mostly below about 0.91 (no sharp cut-off); inconclusive = no clear call, values can overlap the other calls; inactive = mostly above about 0.92. The list shows a part of the results.

Experiment: chemical genetic growth profiling, strain panel (AID 1159580);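 note: tested at 20 µM; growth read once vehicle control cultures reached saturation at 30 °C; 1 = growth at the plate median or of vehicle wells; lower values mean less growth of the strain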
Settings: growth OD

Measured: normalized growth

COc1c(O)cccc1O
inactive: S. cerevisiae deletion strains, locus YJL187C, strain SWE1, active compounds read low 1.02 | S. cerevisiae deletion strains, locus YJR043C, strain POL32, active compounds read low 1.03 | S. cerevisiae deletion strains, locus YJR066W, strain TOR1, active compounds read low 0.977 | S. cerevisiae deletion strains, locus YJR075W, strain HOC1, active compounds read low 1.02 | S. cerevisiae deletion strains, locus YKL009W, strain mrt4, active compounds read low 1.05 | S. cerevisiae deletion strains, locus YKL068W, active compounds read low 0.99 | S. cerevisiae deletion strains, locus YKL085W, strain MDH1 (second series), active compounds read low 1.01 | S. cerevisiae deletion strains, locus YKL085W, strain MDH1, active compounds read low 1.01 | S. cerevisiae deletion strains, locus YKL160W, strain elf1, active compounds read low 1.01 | S. cerevisiae deletion strains, locus YKR001C, strain vps1, active compounds read low 1.08 | S. cerevisiae deletion strains, locus YKR026C, strain gcn3, active compounds read low 1.02 | S. cerevisiae deletion strains, locus YKR091W, strain srl3, active compounds read low 1.02 | S. cerevisiae deletion strains, locus YLL001W, strain dnm1, active compounds read low 1.03 | S. cerevisiae deletion strains, locus YLL026W, active compounds read low 1.02 | S. cerevisiae deletion strains, locus YLL041C, strain sdh2, active compounds read low 1.02 | S. cerevisiae deletion strains, locus YLR027C, strain aat2, active compounds read low 1.01 | S. cerevisiae deletion strains, locus YLR039C, strain RIC1, active compounds read low 1.11 | S. cerevisiae deletion strains, locus YLR058C, strain SHM2, active compounds read low 1.03 | S. cerevisiae deletion strains, locus YLR102C, strain apc9, active compounds read low 1 | S. cerevisiae deletion strains, locus YLR113W, strain HOG1, active compounds read low 1.04 | S. cerevisiae deletion strains, locus YLR221C, strain rsa3, active compounds read low 1.03 | S. cerevisiae deletion strains, locus YLR258W, strain gsy2, active compounds read low 1.02 | S. cerevisiae deletion strains, locus YLR262C, strain YPT6 (second series), active compounds read low 1.03 | S. cerevisiae deletion strains, locus YLR268W, strain sec22, active compounds read low 1.05 | S. cerevisiae deletion strains, locus YLR320W, strain mms22, active compounds read low 1.04 | S. cerevisiae deletion strains, locus YLR330W, strain CHS5, active compounds read low 1.01 | S. cerevisiae deletion strains, locus YLR342W, strain FKS1, active compounds read low 1.03 | S. cerevisiae deletion strains, locus YLR357W, strain rsc2, active compounds read low 1.03 | S. cerevisiae deletion strains, locus YLR370C, strain arc18, active compounds read low 1.02 | S. cerevisiae deletion strains, locus YLR371W, strain rom2, active compounds read low 1.03 | S. cerevisiae deletion strains, locus YLR384C, strain iki3, active compounds read low 1.01 | S. cerevisiae deletion strains, locus YLR418C, strain cdc73, active compounds read low 1.1 | S. cerevisiae deletion strains, locus YML016C, strain PPZ1, active compounds read low 1.01 | S. cerevisiae deletion strains, locus YML032C, strain rad52, active compounds read low 1.01 | S. cerevisiae deletion strains, locus YML120C, strain ndi1, active compounds read low 1.01 | S. cerevisiae deletion strains, locus YML124C, strain tub3, active compounds read low 1 | S. cerevisiae deletion strains, locus YMR058W, strain fet3, active compounds read low 1.03 | S. cerevisiae deletion strains, locus YMR078C, strain ctf18, active compounds read low 1.02 | S. cerevisiae deletion strains, locus YMR125W, strain sto1, active compounds read low 1.01 | S. cerevisiae deletion strains, locus YMR129W, active compounds read low 1.02 | S. cerevisiae deletion strains, locus YMR205C, strain PFK2, active compounds read low 1.03 | S. cerevisiae deletion strains, locus YMR223W, strain ubp8, active compounds read low 1.03 | S. cerevisiae deletion strains, locus YMR231W, strain pep5, active compounds read low 1 | S. cerevisiae deletion strains, locus YMR307W, strain GAS1, active compounds read low 1.13 | S. cerevisiae deletion strains, locus YNL067W, strain RPL9B, active compounds read low 0.97 | S. cerevisiae deletion strains, locus YNL071W, strain lat1, active compounds read low 1.03 | S. cerevisiae deletion strains, locus YNL153C, strain GIM3, active compounds read low 1.02 | S. cerevisiae deletion strains, locus YNL183C, strain NPR1, active compounds read low 0.984 | S. cerevisiae deletion strains, locus YNL209W, strain ssb2, active compounds read low 1.01 | S. cerevisiae deletion strains, locus YNL233W, strain BNI4, active compounds read low 1.03 | S. cerevisiae deletion strains, locus YNL248C, strain rpa49, active compounds read low 1.04 | S. cerevisiae deletion strains, locus YNL250W, strain rad50, active compounds read low 1.05 | S. cerevisiae deletion strains, locus YNL271C, strain bni1, active compounds read low 1.02 | S. cerevisiae deletion strains, locus YNL298W, strain CLA4, active compounds read low 1.03 | S. cerevisiae deletion strains, locus YNL307C, strain MCK1, active compounds read low 1.01 | S. cerevisiae deletion strains, locus YNL322C, strain KRE1 (second series), active compounds read low 1.02 | S. cerevisiae deletion strains, locus YNL322C, strain KRE1, active compounds read low 0.99 | S. cerevisiae deletion strains, locus YNR049C, strain mso1, active compounds read low 1.02 | S. cerevisiae deletion strains, locus YNR052C, strain pop2, active compounds read low 1.04 | S. cerevisiae deletion strains, locus YOL012C, strain htz1 0.853 | S. cerevisiae deletion strains, locus YOL147C, strain pex11, active compounds read low 0.999 | S. cerevisiae deletion strains, locus YOR001W, strain rrp6, active compounds read low 1.02 | S. cerevisiae deletion strains, locus YOR061W, strain CKA2, active compounds read low 1.01 | S. cerevisiae deletion strains, locus YOR069W, strain VPS5, active compounds read low 0.996 | S. cerevisiae deletion strains, locus YOR070C, strain gyp1, active compounds read low 1.01 | S. cerevisiae deletion strains, locus YOR080W, strain dia2, active compounds read low 1.03 | S. cerevisiae deletion strains, locus YOR083W, strain WHI5, active compounds read low 1.03 | S. cerevisiae deletion strains, locus YOR106W, strain vam3, active compounds read low 1.06 | S. cerevisiae deletion strains, locus YOR136W, strain idh2, active compounds read low 1.02 | S. cerevisiae deletion strains, locus YOR144C, strain elg1, active compounds read low 1.01 | S. cerevisiae deletion strains, locus YOR184W, strain ser1, active compounds read low 1.06 | S. cerevisiae deletion strains, locus YOR231W, strain MKK1, active compounds read low 1.03 | S. cerevisiae deletion strains, locus YOR265W, strain rbl2, active compounds read low 1.01 | S. cerevisiae deletion strains, locus YOR270C, strain vph1, active compounds read low 1.13 | S. cerevisiae deletion strains, locus YOR290C, strain snf2, active compounds read low 1.03 | S. cerevisiae deletion strains, locus YOR316C, strain cot1, active compounds read low 1 | S. cerevisiae deletion strains, locus YPL051W, strain arl3, active compounds read low 0.998 | S. cerevisiae deletion strains, locus YPL078C, strain atp4, active compounds read low 1.03 | S. cerevisiae deletion strains, locus YPL106C, strain sse1, active compounds read low 1.04 | S. cerevisiae deletion strains, locus YPL240C, strain hsp82, active compounds read low 1.02 | S. cerevisiae deletion strains, locus YPL256C, strain CLN2, active compounds read low 1.01 | S. cerevisiae deletion strains, locus YPR119W, strain clb2, active compounds read low 1.01 | S. cerevisiae deletion strains, locus YPR141C, strain kar3, active compounds read low 1.01 | S. cerevisiae deletion strains, locus YPR163C, strain tif3, active compounds read low 1.03 | S. cerevisiae deletion strains, locus YPR167C, strain met16, active compounds read low 1.04 | S. cerevisiae deletion strains, strain wtn01, active compounds read low 1.04 | S. cerevisiae strains, strain wild type, active compounds read low 1
